Consider ten compounds from the supplement of paper PMC9694430.

What all share (assay): thermal shift delta Tm vs DMSO control; higher = stronger stabilization (binding)
Settings in all cases: 12.5 µM; protein concentration 2 µM

Experiment [1] concerns LOC_OS01G01410-cb001. The procedure, abridged:
(§1)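 The melting temperature shift given here is a triplicate mean, measured against protein that received only DMSO. Melting temperatures came from Boltzmann fits of differential scanning fluorimetry data on E. coli-expressed, purified rice kinase domain constructs. Each 19.5 μl well contained 2 μM kinase, 100 mM potassium phosphate pH 7.5, 150 mM NaCl, 10% glycerol, 5 × SYPRO Orange and compound in DMSO. Plates were scanned from 25°C to 95°C at 0.05°C/s.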

Experiment [2] has as its system LOC_OS01G02750-cb003. The essentials:
as §1

The subject of experiment [3] is LOC_OS01G10900-cb004. The procedure, abridged:
as §1

In experiment [4] the test system is LOC_OS01G13800-cb001. The procedure, abridged:
as §1

The test system of experiment [5] is LOC_OS01G14860-cb001. The essentials:
as §1

The test system of experiment [6] is LOC_OS01G21960-cb002. The essentials: as §1
Experiment [7] deals with LOC_OS01G39600-cb002. The procedure, abridged:
as §1

Experiment [8] relates to LOC_OS01G48390-cb002. The essentials: as §1
Experiment [9] concerns LOC_OS01G51400-cb002. The procedure, abridged:
as §1

In experiment [10] the test system is T1, LOC_OS01G52050-cb004.
T1 sequence (whole entry): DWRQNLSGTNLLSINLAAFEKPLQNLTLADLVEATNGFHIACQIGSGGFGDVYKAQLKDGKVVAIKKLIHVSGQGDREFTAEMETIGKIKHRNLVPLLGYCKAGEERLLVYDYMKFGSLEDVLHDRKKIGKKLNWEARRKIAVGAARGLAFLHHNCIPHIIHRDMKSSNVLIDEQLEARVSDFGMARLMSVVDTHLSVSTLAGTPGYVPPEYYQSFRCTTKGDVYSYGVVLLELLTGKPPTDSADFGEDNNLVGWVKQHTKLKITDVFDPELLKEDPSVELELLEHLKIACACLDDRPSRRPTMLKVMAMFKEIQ
The essentials: as §1

Turning to `CNC(=O)c1cc(Oc2ccc(NC(=O)Nc3ccc(Cl)c(C(F)(F)F)c3)cc2)ccn1` [Sorafenib], the “thermal shift delta Tm” value was found to be 1.65 °C in experiment [1]; 3.61 °C in [2]; 1.53 °C in experiment [3]; 1.59 °C in [4]; 4.41 °C in [5]; 2.7 °C in experiment [6]. The “thermal shift delta Tm” value in experiment [7] amounted to 1.52 °C; in experiment [8] it was 2.74 °C; in experiment [9], 0.71 °C; in experiment [10] it was 5.22 °C.

In the case of `C[C@H](CN(C)C)Oc1nc(Nc2cc3cccc(Cl)c3cn2)cnc1C#N`, the “thermal shift delta Tm” value was 0.28 °C in experiment [1]; 1.3 °C in experiment [2]; 0.44 °C in experiment [3]; 0.1 °C in [4]; 0.9 °C in experiment [5]; 1.95 °C in experiment [6]. The “thermal shift delta Tm” value in experiment [7] stood at 0.03 °C; in [8], 4.18 °C; in experiment [9], 0.08 °C; in experiment [10], 1.79 °C.

On to `Cc1nc(NC(=O)N2CCC[C@H]2C(N)=O)sc1-c1ccnc(C(C)(C)C(F)(F)F)c1` [Alpelisib (BYL719)], for which the “thermal shift delta Tm” value in [1] is 0.28 °C; in experiment [2], 1.42 °C; in experiment [3], 3.68 °C; in experiment [4], -0.51 °C; in experiment [5], -0.19 °C; in experiment [6] it was 0.02 °C. Besides, the “thermal shift delta Tm” value is -0.17 °C in experiment [7], 0.54 °C in experiment [8], 0.42 °C in experiment [9] and 0.12 °C in [10].

As to `O=C1Nc2ccccc2/C1=C1/Nc2ccccc2C1=O` [Indirubin], the “thermal shift delta Tm” value in experiment [1] was 1.5 °C; in experiment [2], -0.12 °C; in experiment [3], 3.43 °C; in experiment [4] it was -0.14 °C; in experiment [5] it was 3.18 °C; in experiment [6] it was 0.67 °C. In addition, the “thermal shift delta Tm” value in experiment [7] is -4.22 °C; in experiment [8], 0.94 °C; in experiment [9], 0.43 °C; in [10], 0.55 °C.

For the compound `CO[C@@H](C)Cn1c(=O)n(C)c2cnc3ccc(-c4cncc(C(C)(C)O)c4)cc3c21`, the “thermal shift delta Tm” value was 0.7 °C in experiment [1]; 1.17 °C in [2]; 0.3 °C in experiment [3]; 0.76 °C in [4]; 0.77 °C in experiment [5]; 0.72 °C in [6]. Also, the “thermal shift delta Tm” value in [7] was 0.26 °C; in experiment [8], 0.5 °C; in experiment [9], 0.38 °C; in experiment [10], 1.9 °C.

Take `COc1cccc(-n2c(=O)[nH]c3cc(Cl)n(-c4ccc(-c5cccc(OC)c5O)cc4)c3c2=O)c1`: the “thermal shift delta Tm” value in [1] is 0.44 °C; in experiment [2], 1.69 °C; in [3], -0.02 °C; in [4], 0.72 °C; in experiment [5] it was 0.13 °C; in experiment [6], 0.8 °C. Moreover, the “thermal shift delta Tm” value in experiment [7] is -0.12 °C; in experiment [8] it was 1.54 °C; in [9], 0.69 °C; in experiment [10], 0.03 °C.

Turning to `CCN(CC)CCNC(=O)c1c(C)[nH]c(/C=C2\C(=O)Nc3ccc(F)cc32)c1C` [Sunitinib Malate], the “thermal shift delta Tm” value was 4.49 °C in [1]; 1.04 °C in experiment [2]; 0.54 °C in [3]; -0.1 °C in experiment [4]; 1.29 °C in experiment [5]; 2.13 °C in [6]. Besides, the “thermal shift delta Tm” value was determined as 2.58 °C in experiment [7], 2.08 °C in experiment [8], 0 °C in experiment [9] and 7.04 °C in experiment [10].

In the case of `O=C(O)[C@]1(Cc2cccc(Nc3nccs3)n2)CC[C@@H](Oc2cccc(Cl)c2F)CC1`, the “thermal shift delta Tm” value in [1] was 1.81 °C; in experiment [2], 1.68 °C; in [3], 3.48 °C; in experiment [4], -1.25 °C; in [5] it was 5.16 °C; in experiment [6], 1 °C. In addition, the “thermal shift delta Tm” value in [7] was 2.55 °C; in experiment [8] it was 3.01 °C; in [9], -0.7 °C; in [10], 13.5 °C.

For the compound `COc1ccc(Cl)cc1NC(=O)Nc1cc(C)nc2ccccc12`, the “thermal shift delta Tm” value in [1] was found to be 0.77 °C; in experiment [2] it was 3.02 °C; in [3], 0.18 °C; in experiment [4], 0.68 °C; in [5], 0.5 °C; in [6], 1.37 °C. Further, the “thermal shift delta Tm” value in experiment [7] was -1.53 °C; in experiment [8], 5.48 °C; in [9], 1.15 °C; in experiment [10], 1.3 °C.

As to `O=C1c2ccc(Nc3ccc(F)cc3F)cc2CCc2ccc(OC[C@H](O)CO)cc21` [Skepinone-L], the “thermal shift delta Tm” value was 0.24 °C in [1]; 1.29 °C in [2]; 1.14 °C in [3]; -0.71 °C in experiment [4]; 0.36 °C in experiment [5]; 0.57 °C in [6]. The “thermal shift delta Tm” value in [7] is -1.35 °C; in experiment [8], 0.21 °C; in experiment [9], -0.11 °C; in experiment [10] it was 0.04 °C.
